Where “and” joins values, the source holds several entries; their conditions need not be identical. Identical values can stand only once. Unmarked numbers belong to inactive results. Inconclusive results are not listed. Calls of active or inactive are those of the source. Unless noted, calls come from the whole dose curve; as a rule, active = well fitted curve in the direction sought with a large enough effect; inconclusive = small, poorly fitted or top-dose-only effect, or another doubt; inactive = no such curve, though single readings can be large; an effect the other way counts as inactive or inconclusive. Bounds are passed on as bounds.

Our source for the Potency, activity change, negative = cytotoxicity and outcome values is PubChem BioAssay (NCATS).

Assay [1] is described as follows: Cell Viability - MRC5 (AID 434; calls by dose curve;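 note: potency is the fitted concentration of half-maximal effect; cells exposed to compound for 40 hours at 37 °C; potency reflects cytotoxicity seen as loss of intracellular ATP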). The conditions noted are these: MRC5 lung fibroblast viability, qHTS. In a few lines: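 Decrease in intracellular ATP, quantified by luciferase light output, reflects compound toxicity toward MRC5 cells exposed for 40 hr in complete culture medium. Concentration-response curves, scaled between DMSO and 100 uM tamoxifen, gave AC50 values.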
(In general: In qHTS, concentration-response curves come from the screen itself.)

The nature of assay [2]: Cell Viability - SK-N-SH (AID 435; calls by dose curve;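 note: potency is the fitted concentration of half-maximal effect; compound exposure lasted 40 h at 37 °C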). Conditions: SK-N-SH neuroblastoma cell viability qHTS. In a few lines: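 Human neuroblastoma line, 40 h exposure at 37 °C, ATP quantified via luciferase luminescence; DMSO and 100 uM tamoxifen define 0 and 100% inhibition for AC50 fitting.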
A short description of assay [3]: Cell Viability - NIH 3T3 (AID 541).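 For activity change, negative = cytotoxicity: plate controls were DMSO alone for no effect and tamoxifen positive control for full effect.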 Note: nearly all actives have a fitted effect of over 25% in size. Note: potency is the fitted concentration of half-maximal effect. The conditions noted are these: NIH 3T3 cell viability, qHTS; activity change, negative = cytotoxicity: at 92.2 µM (top of the series). The method, boiled down:
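In this cytotoxicity screen, acute toxicity is scored as an ATP drop measured by CellTiter-Glo in NIH 3T3 fibroblasts following a 40 hr, 37 °C incubation with compound.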

Assay [4] can be described thus: Cell Viability - Mesenchymal (AID 546).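 Note: cells exposed to compound for 40 hours before reading.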 The conditions noted are these: mesenchymal cells viability, qHTS; activity change, negative = cytotoxicity: at 91.7 µM (top of the series). In a few lines:
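In this qHTS cytotoxicity format, glomerulus-derived human mesenchymal kidney cells received compound for 40 hr, then luciferase-based ATP quantitation. Concentration-response data were fitted with the Hill equation.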

A short description of assay [5]: Cellular Toxicity (caspase-3) HepG2 (AID 654).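 Note: cells exposed to compound for 16 hours before reading.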 Conditions: HepG2 caspase-3 activation, luminescence, 0% = DMSO only, 100% = tamoxifen; series mostly up to 92.2 µM. In a few lines:
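Concentration-response AC50 values reflect caspase-3/7 induction in HepG2 cells after 16 hours of compound exposure, quantified by luminescence from liberated aminoluciferin and referenced to 100 uM tamoxifen as full stimulation.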

Assay [6] is described as follows: Cellular Toxicity (caspase-3) HUV-EC-C (AID 656). Conditions: HUV-EC-C cells, caspase-3 activation (apoptosis), vehicle = 0, 100 µM tamoxifen = 100%; series mostly up to 92.2 µM. The method, boiled down: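 Concentration-dependent caspase 3/7 induction was assessed in HUV-EC-C cells exposed for 16 hours. Data scaled between DMSO and tamoxifen (100 uM) controls.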

Assay [7] can be described thus: Cellular Toxicity (caspase-3) BJ (AID 658). The conditions noted are these: BJ fibroblasts, luminescence, normalized: DMSO 0%, staurosporine 100%; series mostly up to 91.7 µM. In a few lines: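 Plated BJ cells (1000/well) rested 5 hr, received compound for 16 hr at 37 °C, then Caspase-Glo 3/7 reagent for 1 hr at room temperature before luminescence reading.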
Assay [8] can be described thus: Cellular Toxicity (caspase-3) MRC-5 (AID 659). The conditions noted are these: MRC-5 cells, luminescence, normalized: DMSO 0%, 10 µM staurosporine 100%; series mostly up to 91.7 µM. In a few lines:
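Apoptosis readout in MRC-5 cells: luciferase light generated after caspase 3/7 cleaves a peptide-aminoluciferin substrate, measured post 16 hr compound incubation at 37 °C.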

Assay [9] in a line: Cellular Toxicity (caspase-3) Mesangial (AID 660).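 Note: combined caspase 3 and 7 activity read by Caspase-Glo luminescence; cells exposed to compound for 16 h before the caspase read.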 The conditions noted are these: mesangial cells, normalized: DMSO 0%, 100 µM tamoxifen 100%; series mostly up to 91.7 µM. The method, boiled down: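 AC50 values come from Hill-equation fits of caspase 3/7 activation, measured as Caspase-Glo luminescence in human glomerular mesangial cells exposed to compound for 16 h at 37 °C; 100% set by 100 uM tamoxifen.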

Assay [10] is described as follows: Cellular Toxicity (caspase-3) Hek293 (AID 664).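 Note: cells exposed to compound for 16 h at 37 °C before readout.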 Conditions: HEK293 caspase-3 activation, DMSO = 0%, 100 µM tamoxifen = 100%; series mostly up to 92.2 µM. In a few lines: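 Apoptosis readout: Caspase-Glo 3/7 signal in human HEK293 cells following 16-hour compound incubation. Responses scaled between DMSO baseline and 100 uM tamoxifen.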
A short description of assay [11]: Cellular Toxicity (caspase-3) Renal Proximal Tubule (AID 667).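 Note: cells exposed to compound for 16 hours at 37 °C before detection.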 The conditions noted are these: renal proximal tubule cells, primary cells freshly taken from rat, solvent-only wells 0%, staurosporine 100%; series mostly up to 91.7 µM. In a few lines:
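Caspase-Glo 3/7 read-out, rat primary kidney proximal tubule cells. Compound exposure 16 h, 37 °C; detection after 1 h at RT. Activity scaled to DMSO and 10 uM staurosporine.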

Assay [12] can be described thus: MultiTox-Fluor Cytotoxicity Assay - LYMP1-003 - Live Cells (AID 962). Note: potency is the fitted concentration of half-maximal effect. The conditions noted are these: LYMP1-003 lymphoblastoid cells, MultiTox-Fluor live-cell protease fluorescence; series mostly up to 92.2 µM. The method, boiled down: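 Human lymphoblastoid line LYMP1-003 in complete culture medium, treated 16 hr with titrated compounds. Viable cells quantified via cell-permeant GF-AFC substrate fluorescence; AC50 derived by Hill fitting.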

Assay [13] in a line: Cell Viability - LYMP1-003 - Assay at 40 hr (AID 964). Note: nearly all actives have a fitted effect of over 60% in size. Note: potency is the fitted concentration of half-maximal effect. The conditions noted are these: LYMP1-003 lymphoblastoid viability; series mostly up to 92.2 µM. In a few lines: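 Acute toxicity is scored as a concentration-dependent loss of intracellular ATP in LYMP1-003 cells (2500/well, complete medium) after 40 hr at 37 C, measured by CellTiter-Glo luminescence; AC50 values derive from standard Hill modelling.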

The nature of assay [14]: Cell Viability - LYMP2-011 (AID 969).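 Note: cells exposed to compound for 24 hours; nearly all actives have a fitted effect of over 60% in size.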 Note: potency is the fitted concentration of half-maximal effect. The conditions noted are these: LYMP2-011 lymphoblastoid cells viability; series mostly up to 92.2 µM. In a few lines:
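Cells seeded at 2500 per well rest 5 hr before compound addition, then incubate 24 hr at 37 C. CellTiter-Glo reagent is added for 30 min at room temperature before luminescence detection.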

Assay [15] in a line: Cell Viability - LYMP2-017 (AID 972). For activity change, negative = cytotoxicity: % is set by controls: 0 for no effect and ±100 for the full control effect.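 Note: cells exposed to compound for 24 hours at 37 °C; nearly all actives have a fitted effect of over 55% in size.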 Note: potency is the fitted concentration of half-maximal effect. The conditions noted are these: LYMP2-017 lymphoblastoid cell viability; series mostly up to 92.2 µM. In a few lines:
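In this qHTS format, lymphoblastoid cells in complete medium receive test compound for a day at 37 C before ATP content is quantified by luciferase luminescence. Reported AC50 figures come from standard Hill-equation curve fitting.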

Assay [16] in a line: Cell Viability - LYMP2-007 (AID 979).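 For activity change, negative = cytotoxicity: 0% = DMSO only and the negative end = 92 µM tetraoctylammonium bromide.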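 Note: cells exposed to compound for 24 h before reading; nearly all actives have a fitted effect of over 60% in size.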 Note: potency is the fitted concentration of half-maximal effect. The conditions noted are these: LYMP2-007 lymphoblastoid cell viability; series mostly up to 92.2 µM. The method, boiled down: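 Measured via luciferase-based ATP quantitation: lymphoblastoid cells, 24 hr compound exposure at 37 C, AC50 from Hill fits.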
The nature of assay [17]: Cell Viability - LYMP2-010 (AID 981).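 Note: cells exposed to compound for 24 hours at 37 °C; nearly all actives have a fitted effect of over 55% in size.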 Note: potency is the fitted concentration of half-maximal effect. Conditions: LYMP2-010 lymphoblastoid cell viability, qHTS; series mostly up to 92.2 µM. The method, boiled down:
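This 24 hr viability screen uses LYMP2-010 lymphoblastoid cells, quantifies ATP via luciferase luminescence, and derives AC50 from Hill fits of qHTS concentration-response data.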

Assay [18] is described as follows: Cell Viability - LYMP2-012 (AID 982).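 For activity change, negative = cytotoxicity: 0% = DMSO only and full loss = 92 µM tetraoctylammonium bromide.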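 Note: cellular ATP by luciferase luminescence where a drop means cytotoxicity; cells exposed to compound for one day before reading; nearly all actives have a fitted effect of over 55% in size.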 Note: potency is the fitted concentration of half-maximal effect. The conditions noted are these: LYMP2-012 lymphoblastoid cell viability qHTS; series mostly up to 92.2 µM.
Assay [19] is described as follows: Cell Viability - LYMP2-018 (AID 985).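 For activity change, negative = cytotoxicity: plate controls were DMSO only for no effect and tetraoctylammonium bromide at 92 µM for full effect.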 Note: nearly all actives have a fitted effect of over 50% in size. Note: potency is the fitted concentration of half-maximal effect. Conditions: LYMP2-018 lymphoblastoid cells, viability (qHTS); series mostly up to 92.2 µM. The method, boiled down: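 In this qHTS viability assay, cells are treated for 24 hr and cellular ATP is quantified by luciferase-based luminescence, with tetraoctylammonium bromide as positive control.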
The nature of assay [20]: qHTS Assay for Identification of Small Molecule Inducers of Hypoxia Response (AID 2120; active = well fitted curve in the direction sought with a large enough effect in the signal ratio, with a control signal flat, not every such curve was filed as active; the % refers to the signal ratio; note: 0% is about no effect). The conditions noted are these: hypoxia response reporter cells, beta-lactamase ratio readout; series mostly up to 104 µM. The method, boiled down:
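HRE-bla ME-180, 2500 cells/well, 0.5% dialyzed FBS medium; cpd titration, 17 h 37 degrees C; CCF4 2.5 h RT; Ex 405, Em 460/530 ratio -> %Activity, AC50.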

On to `c1ccc2c(c1)[nH]c1ccccc12`, for which the Potency in [1] and in [2] was > 92 µM each time. The Potency result in [3], in assay [12], in [13], in assay [14], in assay [15] and in assay [16] was “inactive” each time. Also, the Potency entry in assay [17], in assay [18] and in [19] was “inactive” throughout. Also, in assay [4], the activity change, negative = cytotoxicity was -7.62%. For the same compound, the result in assay [5], in assay [6], in assay [7], in assay [8], in [9] and in [10] was inactive. For the same compound, the outcome in assay [11] and in assay [20] was inactive.

As for `Nc1ccc(S(=O)(=O)O)cc1`, the Potency in assay [1] and in assay [2] was > 92 µM throughout. Further, the Potency result in assay [3], in assay [12], in assay [13], in assay [14], in [15] and in [16] was “inactive” each time. For the same compound, the Potency entry in assay [17], in [18] and in assay [19] was “inactive” each time. For the same compound, the activity change, negative = cytotoxicity in assay [4] was 9.75%. Moreover, the call in assay [5], in assay [6], in [7], in assay [8], in [9] and in assay [10] was inactive. Besides, the result in assay [11] and in [20] was inactive.

In the case of `O=C(O)CC(C(=O)O)C(CC(=O)O)C(=O)O` (stereo not given), the Potency in assay [1] and in assay [2] was > 92 µM in each case. The Potency entry in assay [3], in assay [12], in assay [13], in assay [14], in assay [15] and in assay [16] was “inactive” in each case. Further, the Potency result in [17], in assay [18] and in assay [19] was “inactive” throughout. In [4], the activity change, negative = cytotoxicity is -11.1%. The compound was called inactive in assay [5], in assay [6], in assay [7], in [8], in [9] and in assay [10]. Also, the outcome in assay [11] and in assay [20] was inactive.

With `C=CCOC(=O)c1ccccc1C(=O)OCC=C`, the Potency in [1] and in [2] was > 92 µM each time. In addition, the Potency entry in assay [3], in [12], in assay [13], in assay [14], in assay [15] and in assay [16] was “inactive” throughout. Further, the Potency entry in assay [17], in assay [18] and in assay [19] was “inactive” in each case. Besides, the activity change, negative = cytotoxicity in [4] was -9.3%. Also, the outcome in assay [5], in [6], in [7], in assay [8], in assay [9] and in [10] was inactive. Further, the outcome in [11] and in [20] was inactive.

Turning to `C=CC(=O)OCCOCCOCCOCCOC(=O)C=C`, the Potency in [1] is 41.6 µM (active); in assay [2] it was 10.9 µM (active) and 23.1 µM (active); in assay [3], 2.51 µM (active) and 3.98 µM (active); in [12] it was 25.1 µM (active) and 31.6 µM (active); in [13], 12.6 µM (active) and 31.6 µM (active); in assay [14], 20 µM (active) and 25.1 µM (active). Moreover, the Potency in [15] is 20 µM (active); in [16] it was 20 µM (active); in [17] it was 15.8 µM (active); in assay [18], 12.6 µM (active); in assay [19], 15.8 µM (active). In addition, the activity change, negative = cytotoxicity in [4] was -89.5% (active) and -83.9% (active). Besides, the compound was classed as inactive in assay [5], in [6], in assay [7], in assay [8], in [9] and in assay [10]. The compound was classed as inactive in assay [11] and in assay [20].
